Test results from PubChem BioAssay (NCI).
About 83,000 compounds went through this panel and 20% of them were active in at least one assay; those are over-represented in the sample as a whole.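 Compound tested at a single concentration for 48 hours in 96-well plates; a percent growth value below 10 was scored as active.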 Unmarked numbers belong to inactive results. Active and inactive are the calls of the source.

Legend:
Assay in all cases: NCI-60 one-dose screen, 48 h (100 = growth as untreated, 0 = no growth, -100 = all killed)
Conditions in all cases: 10 µM unless noted
NCI-H23 lung = tested on: NCI-H23 lung
NCI-H226 lung = tested on: NCI-H226 lung
NCI-H322M lung = tested on: NCI-H322M lung
HOP-62 NSCLC = tested on: HOP-62 NSCLC
NCI-H460 lung = tested on: NCI-H460 lung
HOP-92 NSCLC = tested on: HOP-92 NSCLC
NCI-H522 lung = tested on: NCI-H522 lung
A549/ATCC NSCLC = tested on: A549/ATCC NSCLC
786-0 renal = tested on: 786-0 renal
COLO 205 colon = tested on: COLO 205 colon
DU-145 prostate = tested on: DU-145 prostate
MALME-3M melanoma = tested on: MALME-3M melanoma
MDA-MB-231 breast = tested on: MDA-MB-231 breast
RXF 393 renal = tested on: RXF 393 renal
SF-268 CNS = tested on: SF-268 CNS
SF-295 CNS = tested on: SF-295 CNS
SF-539 CNS = tested on: SF-539 CNS
UACC-257 melanoma = tested on: UACC-257 melanoma
M14 melanoma = tested on: M14 melanoma

Structure (SMILES)	growth (NCI-H23 lung)	growth (NCI-H226 lung)	growth (NCI-H322M lung)	growth (HOP-62 NSCLC)	growth (NCI-H460 lung)	growth (HOP-92 NSCLC)	growth (NCI-H522 lung)	growth (A549/ATCC NSCLC)	growth (786-0 renal)	growth (COLO 205 colon)	growth (DU-145 prostate)	growth (MALME-3M melanoma)	growth (MDA-MB-231 breast)	growth (RXF 393 renal)	growth (SF-268 CNS)	growth (SF-295 CNS)	growth (SF-539 CNS)	growth (UACC-257 melanoma)	growth (M14 melanoma)
Cc1cc(N2CCCCC2)nc(NC2CCCC(Nc3ccnc4cc(Cl)ccc34)C2)n1 (centres undefined)	-15.5% (active)	-50.8% (active)	-48.7% (active)	-86.5% (active)	-64.9% (active)	-71.1% (active)	-54.6% (active)	-23.7% (active)	-96% (active)	-85.8% (active)	1.31% (active)	-86% (active)	-89.8% (active)	-81.2% (active)	-59.6% (active)	-76.7% (active)	-92.8% (active)	-90.9% (active)	-86.5% (active)
O=C(CN1CCCCC1)Nc1ccc2oc(=O)ccc2c1	97.5%	95.8%	105%	99.7%	104%	91.3%	84.6%	100%	107%	119%	113%	106%	105%	113%	97.5%	106%	129%	96.3%	106%
COc1ccc2c(c1)CC/C(=C\c1cncc(Br)c1)C2=O	92.7%	111%	106%	90%	103%	84.4%	55.7%	95.3%	92.7%	106%	102%	106%	94.5%	98.4%	97.1%	94.5%	93.2%	112%	92.9%
O=C1/C(=C/c2ccccc2O)N=C2SCCCN12	80.9%	97.2%	97.5%	88.4%	103%	80.9%	79.7%	101%	98.8%	99.9%	103%	95.1%	78.8%	112%	99.5%	98.6%	95.4%	103%	102%
Clc1ccc2c(NCCCCNc3nc(N4CCCCC4)nc4ccccc34)ccnc2c1	53.1%	35.8%	6.86% (active)	-11.1% (active)	6.3% (active)	-35.3% (active)	-18.6% (active)	16.2%	-90.3% (active)	-64.5% (active)	27.6%	-81.8% (active)	-51.3% (active)	-62.8% (active)	19.9%	-54.8% (active)	-86.7% (active)	-83.5% (active)	-84.6% (active)
CC1C(/C=N/Nc2ccccc2)C(C#N)(C#N)C1(C#N)C#N (centres undefined)	78.6%	88%	75.1%	57.1%	87.9%	90.5%	53.9%	85.1%	92.9%	105%	89.7%	99.2%	70.1%	105%	75.4%	70.9%	102%	98.6%	33.2%
COc1cc2c(cc1O)CC[C@@H]1[C@@H]2CC[C@]2(C)[C@@H](OCCN(C)C)CC[C@@H]12	42.3%	76.5%	51.3%	59.9%	39.6%	48.6%	18.4%	66.5%	57.9%	58.8%	12.8%	16.7%	16.2%	52.4%	56.2%	-4.56% (active)	4.14% (active)	-18.2% (active)	0.0496% (active)
COc1ccc(C2C(C#N)=C(N)Oc3n[nH]c(-c4cccs4)c32)cc1I (centres undefined)	92.8%	98.3%	102%	81.7%	101%	88.2%	83.2%	87.1%	99.1%	117%	107%	102%	102%	93.9%	91.2%	94.4%	85.6%	89.4%	90%
O=C1/C(=C/c2ccc(OCCCOc3ccc(Cl)cc3)cc2)N=C2SCCCN12	49.7%	86.4%	103%	99.1%	98.1%	92.5%	34.6%	73.4%	82.1%	78.2%	94.5%	122%	77.3%	110%	100%	66.7%	97%	102%	95.9%
CCc1nc(N)nc(N)c1C#CC(C)c1cc(-c2ccnc(C)c2)c2oc(C)nc2c1 (centres undefined)	5.82% (active)	44.7%	25.3%	-2.79% (active)	2.7% (active)	-0.67% (active)	18.2%	3.87% (active)	6.31% (active)	0.792% (active)	8.31% (active)	36.7%	25.6%	-5.33% (active)	1.29% (active)	5.73% (active)	-27.3% (active)	30.9%	-9.02% (active)
CC[N+](CC)=c1sc2c(s1)C(c1ccc(Cl)cc1)Oc1ccc(Cl)cc1-2 (centres undefined)	6.45% (active)	52.1%	16.8%	12.4%	-29.6% (active)	-18% (active)	-12.9% (active)	7.61% (active)	30.7%	-69.6% (active)	24.4%	-9.37% (active)	-38% (active)	10.7%	24%	2.98% (active)	-22.1% (active)	-7.21% (active)	17.3%
CCOc1ccc(-n2nc(C(=O)Nc3cc(OC)c(OC)c(OC)c3)nc2-c2cc(OC)c(OC)c(OC)c2)cc1	85%	78.1%	89.2%	95.7%	92.1%	69.9%	65.9%	86.9%	77.1%	80.3%	99.1%	85.2%	50.5%	83.8%	92.1%	95.9%	87.8%	93.1%	91.5%
COc1cc(-c2nn(-c3ccc(C)cc3)cc2C(=O)O)ccc1O	89.1%	102%	96.7%	88.2%	104%	97.7%	79.5%	107%	101%	112%	109%	90%	91.7%	125%	90.4%	97.9%	101%	105%	96.8%
Clc1ccc2c(NCCCCNc3nc(N4CCOCC4)nc4ccccc34)ccnc2c1	59.7%	-43.4% (active)	26.4%	-9.83% (active)	4.54% (active)	71.8%	-25.6% (active)	14.6%	-54.1% (active)	-46.9% (active)	38.4%	-58.7% (active)	-58.3% (active)	86.3%	43%	-5.21% (active)	-84.5% (active)	84.9%	-66.2% (active)
CN(C)c1ccc(NC(=O)c2ccc(/C=C/C(=O)c3ncc[nH]3)cc2)cc1	59.8%	89.1%	76.1%	54.7%	25.4%	94.1%	59.4%	63.1%	47.1%	37.6%	20.2%	87.9%	71.8%	67.4%	56.2%	74.6%	6.24% (active)	91.7%	67.8%
CC(=O)c1cc2c(N)c(C(=O)Nc3cccc(F)c3C)sc2nc1C	94.2%	88%	95.7%	73.8%	83.1%	73.1%	82.1%	56.5%	92.1%	74.3%	99.1%	94%	82.1%	96.6%	94.3%	82.4%	93.5%	74.5%	65.2%
